Screen size: about 5,500 compounds; about 2,000 (36%) were called active. Not shown: some 18% with an inconclusive outcome. Cut-off read from the data, not from the text of the source: active = normalized growth mostly below about 0.91 (no sharp cut-off); inconclusive = no clear call, values can overlap the other calls; inactive = mostly above about 0.92. Some of the results follow.
Assay: chemical genetic growth profiling, strain panel (AID 1159580);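 note: tested at 20 µM; growth read once vehicle control cultures reached saturation at 30 °C; 1 = growth at the plate median or of vehicle wells; lower values mean less growth of the strain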
Details: growth OD

Measured: normalized growth

c1cncc(C2CCCCN2)c1 (configuration not stated)
inactive: S. cerevisiae deletion strains, locus YJR066W, strain TOR1, active compounds read low 0.974 | S. cerevisiae deletion strains, locus YJR075W, strain HOC1, active compounds read low 1.03 | S. cerevisiae deletion strains, locus YKL009W, strain mrt4, active compounds read low 0.992 | S. cerevisiae deletion strains, locus YKL068W, active compounds read low 1 | S. cerevisiae deletion strains, locus YKL085W, strain MDH1 (second series), active compounds read low 0.998 | S. cerevisiae deletion strains, locus YKL085W, strain MDH1, active compounds read low 0.998 | S. cerevisiae deletion strains, locus YKL160W, strain elf1, active compounds read low 0.992 | S. cerevisiae deletion strains, locus YKL190W, strain CNB1, active compounds read low 0.99 | S. cerevisiae deletion strains, locus YKR001C, strain vps1, active compounds read low 0.986 | S. cerevisiae deletion strains, locus YKR026C, strain gcn3, active compounds read low 0.996 | S. cerevisiae deletion strains, locus YKR091W, strain srl3, active compounds read low 0.988 | S. cerevisiae deletion strains, locus YLL001W, strain dnm1, active compounds read low 0.993 | S. cerevisiae deletion strains, locus YLL026W, active compounds read low 0.996 | S. cerevisiae deletion strains, locus YLL041C, strain sdh2, active compounds read low 0.991 | S. cerevisiae deletion strains, locus YLR027C, strain aat2, active compounds read low 0.999 | S. cerevisiae deletion strains, locus YLR039C, strain RIC1, active compounds read low 1.07 | S. cerevisiae deletion strains, locus YLR058C, strain SHM2, active compounds read low 1.01 | S. cerevisiae deletion strains, locus YLR102C, strain apc9, active compounds read low 1 | S. cerevisiae deletion strains, locus YLR113W, strain HOG1, active compounds read low 0.997 | S. cerevisiae deletion strains, locus YLR221C, strain rsa3, active compounds read low 0.991 | S. cerevisiae deletion strains, locus YLR258W, strain gsy2, active compounds read low 1.02 | S. cerevisiae deletion strains, locus YLR262C, strain YPT6 (second series), active compounds read low 0.986 | S. cerevisiae deletion strains, locus YLR262C, strain YPT6, active compounds read low 1.06 | S. cerevisiae deletion strains, locus YLR268W, strain sec22, active compounds read low 0.968 | S. cerevisiae deletion strains, locus YLR320W, strain mms22, active compounds read low 0.981 | S. cerevisiae deletion strains, locus YLR330W, strain CHS5, active compounds read low 1.03 | S. cerevisiae deletion strains, locus YLR342W, strain FKS1 (second series), active compounds read low 1.02 | S. cerevisiae deletion strains, locus YLR342W, strain FKS1, active compounds read low 0.986 | S. cerevisiae deletion strains, locus YLR357W, strain rsc2, active compounds read low 0.959 | S. cerevisiae deletion strains, locus YLR370C, strain arc18, active compounds read low 0.988 | S. cerevisiae deletion strains, locus YLR371W, strain rom2, active compounds read low 0.985 | S. cerevisiae deletion strains, locus YLR384C, strain iki3, active compounds read low 0.98 | S. cerevisiae deletion strains, locus YLR418C, strain cdc73, active compounds read low 0.995 | S. cerevisiae deletion strains, locus YML016C, strain PPZ1, active compounds read low 1.02 | S. cerevisiae deletion strains, locus YML032C, strain rad52, active compounds read low 1.01 | S. cerevisiae deletion strains, locus YML120C, strain ndi1, active compounds read low 0.998 | S. cerevisiae deletion strains, locus YML124C, strain tub3, active compounds read low 0.998 | S. cerevisiae deletion strains, locus YMR058W, strain fet3, active compounds read low 0.993 | S. cerevisiae deletion strains, locus YMR078C, strain ctf18, active compounds read low 0.999 | S. cerevisiae deletion strains, locus YMR125W, strain sto1, active compounds read low 0.981 | S. cerevisiae deletion strains, locus YMR129W, active compounds read low 0.99 | S. cerevisiae deletion strains, locus YMR205C, strain PFK2, active compounds read low 1.02 | S. cerevisiae deletion strains, locus YMR223W, strain ubp8, active compounds read low 1.01 | S. cerevisiae deletion strains, locus YMR231W, strain pep5, active compounds read low 0.981 | S. cerevisiae deletion strains, locus YMR307W, strain GAS1, active compounds read low 1.11 | S. cerevisiae deletion strains, locus YNL067W, strain RPL9B, active compounds read low 1.01 | S. cerevisiae deletion strains, locus YNL071W, strain lat1, active compounds read low 0.998 | S. cerevisiae deletion strains, locus YNL153C, strain GIM3, active compounds read low 1.02 | S. cerevisiae deletion strains, locus YNL183C, strain NPR1, active compounds read low 0.965 | S. cerevisiae deletion strains, locus YNL209W, strain ssb2, active compounds read low 0.991 | S. cerevisiae deletion strains, locus YNL233W, strain BNI4, active compounds read low 1.03 | S. cerevisiae deletion strains, locus YNL248C, strain rpa49, active compounds read low 0.987 | S. cerevisiae deletion strains, locus YNL250W, strain rad50, active compounds read low 1.01 | S. cerevisiae deletion strains, locus YNL271C, strain bni1, active compounds read low 0.996 | S. cerevisiae deletion strains, locus YNL298W, strain CLA4, active compounds read low 0.988 | S. cerevisiae deletion strains, locus YNL307C, strain MCK1, active compounds read low 0.997 | S. cerevisiae deletion strains, locus YNL322C, strain KRE1 (second series), active compounds read low 0.985 | S. cerevisiae deletion strains, locus YNR049C, strain mso1, active compounds read low 0.99 | S. cerevisiae deletion strains, locus YNR052C, strain pop2, active compounds read low 0.995 | S. cerevisiae deletion strains, locus YOL012C, strain htz1 0.806 | S. cerevisiae deletion strains, locus YOL147C, strain pex11, active compounds read low 0.991 | S. cerevisiae deletion strains, locus YOR001W, strain rrp6, active compounds read low 0.994 | S. cerevisiae deletion strains, locus YOR061W, strain CKA2, active compounds read low 1.01 | S. cerevisiae deletion strains, locus YOR069W, strain VPS5, active compounds read low 0.993 | S. cerevisiae deletion strains, locus YOR070C, strain gyp1, active compounds read low 0.978 | S. cerevisiae deletion strains, locus YOR080W, strain dia2, active compounds read low 0.982 | S. cerevisiae deletion strains, locus YOR083W, strain WHI5, active compounds read low 1 | S. cerevisiae deletion strains, locus YOR106W, strain vam3, active compounds read low 0.997 | S. cerevisiae deletion strains, locus YOR136W, strain idh2, active compounds read low 0.978 | S. cerevisiae deletion strains, locus YOR144C, strain elg1, active compounds read low 0.996 | S. cerevisiae deletion strains, locus YOR184W, strain ser1, active compounds read low 1 | S. cerevisiae deletion strains, locus YOR231W, strain MKK1, active compounds read low 1 | S. cerevisiae deletion strains, locus YOR265W, strain rbl2, active compounds read low 1.01 | S. cerevisiae deletion strains, locus YOR270C, strain vph1, active compounds read low 1 | S. cerevisiae deletion strains, locus YOR290C, strain snf2, active compounds read low 1 | S. cerevisiae deletion strains, locus YOR316C, strain cot1, active compounds read low 0.998 | S. cerevisiae deletion strains, locus YPL051W, strain arl3, active compounds read low 1.01 | S. cerevisiae deletion strains, locus YPL078C, strain atp4, active compounds read low 0.994 | S. cerevisiae deletion strains, locus YPL106C, strain sse1, active compounds read low 0.972 | S. cerevisiae deletion strains, locus YPL240C, strain hsp82, active compounds read low 0.992 | S. cerevisiae deletion strains, locus YPL256C, strain CLN2, active compounds read low 0.997 | S. cerevisiae deletion strains, locus YPR119W, strain clb2, active compounds read low 0.989 | S. cerevisiae deletion strains, locus YPR141C, strain kar3, active compounds read low 1 | S. cerevisiae deletion strains, locus YPR163C, strain tif3, active compounds read low 0.99 | S. cerevisiae deletion strains, locus YPR167C, strain met16, active compounds read low 0.999 | S. cerevisiae deletion strains, strain wtn01, active compounds read low 0.957 | S. cerevisiae strains, strain wild type, active compounds read low 1.01

Reference: PubChem BioAssay AID1159580 (chemical genetic matrix, 2015)
